Compound activity (PubChem BioAssay)
Only a selection was taken, and hits are over-represented in it overall.
TbPYK inhibitor: blocks Trypanosoma brucei pyruvate kinase | Potency, µM (top dose mostly 76.8 µM), without a hit: at the highest dose activity, negative = inhibition, most hits filed as inhibitors | hit rate 0.12% among 410,000 | TbPYK enzyme, Kinase-Glo Plus ATP luminescence, 45 min | Q57TT1; active = well fitted curve in the direction sought with a large enough effect; inconclusive = small, poorly fitted or top-dose-only effect, or another doubt; inactive = no such curve, though single readings can be large; an effect the other way counts as inactive or inconclusive; note: potency is the fitted concentration of half-maximal effect; % is set by controls: 0 for no effect and ±100 for the full control effect; nearly all actives have a fitted effect of over 50% in size
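Screened from lowest to highest concentration, compounds were pinned into TbPYK/substrate mixtures, and ADP (130 uM final) was added. Plates sat at room temperature for 45 min prior to Kinase-Glo Plus detection by luminescence.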
Cycloheximide cs: counter-screen hit for Shiga toxin inhibitors, cycloheximide | cell reporter, cycloheximide protein synthesis inhibition counterscreen | max response, % | hit rate 12% among 300,000 | AID 2314; in the data active = max response mostly above about 13%, no sharp cut-off; inactive = mostly below about 14%; note: read at 38.3 µM for the half of the compounds with a filed dose; 0% is about no effect
NS1 inh: influenza NS1 inhibition | Potency, µM (top dose mostly 46.1 µM), for inactives: at the top dose activity, positive = more growth | hit rate 0.4% among 270,000 | AID 2326; note: potency is the fitted concentration of half-maximal effect; actives are rising curves; nearly all actives have a fitted effect of over 50% in size
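Read-out: OD600 growth recovery of NS1-expressing budding yeast. Cells grown overnight at 30C in -URA glucose medium, washed, resuspended and diluted 1:100 in 2% galactose assay medium, pH 6.0. Same strain lacking NS1 served as positive control.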
SARS PLpro yeast-1: inhibitors of SARS-CoV papain-like protease in yeast | hit rate 0.19% among 330,000 | S. cerevisiae expressing SARS-CoV PLpro, growth rescue | Potency, µM (titrated, usually from 32.9 µM), for inactives: at the highest dose activity, positive = growth rescue, actives largely listed as activators; note: potency is the fitted concentration of half-maximal effect; 0% is about no effect; nearly all actives have a fitted effect of over 55% in size
Shiga inhibitor: Shiga toxin inhibition | Vero cells, Shiga toxin protein synthesis inhibition reporter | inhibition, % at 38.7 µM | hit rate 9.2% among 290,000 | AID 2315; in the data active = inhibition mostly above about 28%, no sharp cut-off; inactive = mostly below about 43%; note: 0% is about no effect
LmPK inhibitor: LmPK (Leishmania mexicana) enzyme inhibition; purified LmPK, Kinase-Glo ATP luminescence, 1 h; Potency, µM (titrated, usually from 57.5 µM), for the others: at the top dose activity change, negative = inhibition, most hits filed as inhibitors; Q27686; hit rate 0.37% among 290,000; AID 1721; active = well fitted curve in the direction sought with a large enough effect; inconclusive = small, poorly fitted or top-dose-only effect, or another doubt; inactive = no such curve, though single readings can be large; an effect the other way counts as inactive or inconclusive; note: potency is the fitted concentration of half-maximal effect; % is set by controls: 0 for no effect and ±100 for the full control effect
Target sequence (Q27686 whole entry, looked up): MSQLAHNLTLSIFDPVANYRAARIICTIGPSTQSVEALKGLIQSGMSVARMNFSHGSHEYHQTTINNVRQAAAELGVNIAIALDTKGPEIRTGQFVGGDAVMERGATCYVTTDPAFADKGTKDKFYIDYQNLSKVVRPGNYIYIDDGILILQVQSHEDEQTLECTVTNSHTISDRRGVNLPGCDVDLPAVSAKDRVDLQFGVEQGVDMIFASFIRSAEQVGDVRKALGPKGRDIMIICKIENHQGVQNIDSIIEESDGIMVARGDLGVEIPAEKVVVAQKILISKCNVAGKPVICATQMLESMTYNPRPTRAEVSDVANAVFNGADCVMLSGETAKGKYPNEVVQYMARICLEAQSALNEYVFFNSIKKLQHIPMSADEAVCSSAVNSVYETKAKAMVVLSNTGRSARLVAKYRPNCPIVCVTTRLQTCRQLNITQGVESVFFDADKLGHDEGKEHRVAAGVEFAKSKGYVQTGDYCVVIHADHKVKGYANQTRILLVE
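0.1 nM LmPK, 0.5 mM PEP, 0.1 mM ADP; 50 mM imidazole pH 7.2, 7 mM MgCl2, 50 mM KCl; 1 h RT. Kinase-Glo luminescence readout, normalized to no-enzyme (full inhibition) and uninhibited wells.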
SARS PLpro yeast-2: Inhibits SARS-CoV PLP in yeast, hit validation; shares compounds with SARS PLpro yeast-1; AID 652038; hit rate 19% among 1,000; yeast expressing SARS-CoV PLpro, growth phenotype rescue; calls only; call rule not given here
* hit, by the source's call; i = inactive; ? = inconclusive; . = no result given; + = active, no number; [ ] = remark or other dose. Unless noted, calls come from the whole dose curve.

SMILES	TbPYK inhibitor	Cycloheximide cs	NS1 inh	SARS PLpro yeast-1	Shiga inhibitor	LmPK inhibitor	SARS PLpro yeast-2
CCOC(=O)Oc1c(OC)cc(C(=O)O[C@@H]2C[C@@H]3CN4CCc5c([nH]c6cc(OC)ccc56)[C@H]4C[C@@H]3[C@H](C(=O)OC)[C@H]2OC)cc1OC	1%	.	.	.	.	.	.
Cc1nnc(SCC(=O)NNC(=O)C(C)C)[nH]c1=O	-5%	3	5%	22µM*	-2	-3%	i
COc1cc(NC(=O)c2cnc3c(-c4ccc(F)cc4)c(C)nn3c2C)cc(OC)c1	0%	.	.	.	.	.	.
NC(=S)N/N=C\c1c2ccccc2cc2ccccc12	-5%	0	8%	14µM*	1	-3%	i
CN(Cc1ccc(Cl)c(Cl)c1)C(=O)c1ccccc1SCC(=O)N1CCCC1	1%	.	.	-2%	.	.	.
CCOc1ccc(N2C(=O)CC(SC(=NC)Nc3ccc4c(c3)OCO4)C2=O)cc1 (stereo unspecified)	0%	3	5%	?	-16	5%	?
COc1ccc(Br)cc1C(=O)Nc1ccc(N2CCCC2)cc1	?	-3	5%	3%	-8	-4%	.
Cc1ccc(Cl)cc1NC(=O)C1CCN(c2nnc(C)c3c(C)n(-c4ccccc4)nc23)CC1	-1%[15.4 µM]	.	.	.	.	.	.
COc1ccc(NC(=O)C(=O)NCCO)cc1Cl	0%	1	12%	-1%	15	-2%	.
CCCOc1cccc(C2C(C(=O)c3ccco3)=C(O)C(=O)N2CCN(CC)CC)c1 (stereo unspecified)	-10%	-6	-1%	-4%	25	3%	.
O=C(Nc1ccc2c(c1)OCCO2)c1ccccc1Cl	-1%	.	.	.	.	.	.
CC(/C=N\NC(=O)c1ccc(C)nc1)=C\c1ccccc1	-9%	12	3%	5%	39	-1%	.
Cc1ccc2c(CSc3nnc4ccccn34)cc(=O)oc2c1C	1%	17	16%	3.5µM*	60*	-3%	i
CCc1ccc(OCc2nnc(SCCN3CCOCC3)n2CC)cc1	8%	-3	-14%	?	-5	1%	i
O=C(Nc1ccc(F)cc1)c1ccccc1	-5%	44*	-12%	?	103*	-25%	i
Cc1cc(C(=O)COC(=O)c2ccc[nH]c2=O)c(C)n1-c1ccccc1F	0%	1	-80%	0%	-19	6%	.
COc1cc(NC(=O)c2cccnc2SC)cc(OC)c1OC	5%	2	.	1%	-6	-9%	.
COc1cccc(C(=O)COc2cccc(NC(=O)c3ccco3)c2)c1	-1%	5	-3%	-1%	15	-3%	.
Cc1ccc(-n2c(O)c(/C=N/NC(=O)C3COc4ccccc4O3)c3ccccc3c2=O)cc1 (stereo unspecified)	0%	-3	?	?	-2	-1%	?
CCOC(=O)Cc1csc(NC(=O)c2cc(C)c(C)s2)n1	2%	.	.	-10%	.	.	.
C#CC[N+](C)(C)CCCCCCCCCC	-1%	-5	-1%	3.2µM*	-14	0%	i
CCOC(=O)N1CCN(C(=S)NC(=O)/C=C/c2ccc(C)cc2)CC1	-11%	10	0%	.	-16	-15%	.
CCN1C(=O)[C@H]2[C@H]3CN=C(SCC(=O)c4ccccc4)N3[C@@](C)(C(=O)OC)[C@H]2C1=O	-16%	.	.	.	.	.	i
Cc1[nH]n(-c2ccccc2)c(=O)c1/C=N\NC(=O)C1COc2ccccc2O1 (stereo unspecified)	-6%	24	-10%	10µM*	-8	0%	i
CC(OC(=O)c1ccccc1NS(=O)(=O)c1cccc(C(F)(F)F)c1)C(=O)N(C)Cc1ccccc1 (stereo unspecified)	-5%	-2	25%	2%	-16	0%	.
SMILES	TbPYK inhibitor	Cycloheximide cs	NS1 inh	SARS PLpro yeast-1	Shiga inhibitor	LmPK inhibitor	SARS PLpro yeast-2
CC1CCCC(NC(=O)NC(=O)CCl)C1C (stereo unspecified)	3%	4	-5%	?	-8	1%	+
O=C(Nc1ccc2oc(-c3ccccc3)nc2c1)c1ccncc1	3%	19	-28%	5%	45	-1%	.
CC(=O)Nc1cccc(-c2nnc(-c3ccccc3)o2)c1	4%	45*	-27%	?	106*	-6%	?
CCC(=O)c1ccc(OCC(=O)OCC(=O)Nc2cccc(S(=O)(=O)N3CCOCC3)c2)cc1	-18%	.	.	.	.	.	.
CCN(CC)S(=O)(=O)c1cc(C(=O)OCC(=O)Nc2c(F)cccc2F)ccc1F	-1%	1	-19%	?	-4	1%	i
O=C(N/N=C/c1cc([N+](=O)[O-])cc([N+](=O)[O-])c1O)/C(=C\c1cccs1)NC(=O)c1ccccc1	-4%	0	7%	?	-7	2%	+
Cc1noc(C)c1C(=O)Nc1nc(-c2ccc(F)cc2)cs1	0%	.	.	?	.	.	i
CCNc1nc(NCC)nc(N/N=C/c2ccc(O)c(O)c2)n1	-13%	2	-8%	11µM*	-14	-4%	i
CCCN1CCC(=O)N([C@H](CSc2ccc(C)cc2)Cc2ccccc2)CC1	2%	-4	4%	0%	-6	4%	.
Cc1c(-c2nsc(NC(=O)c3cccs3)n2)nnn1-c1ccc(F)cc1	-5%	.	.	.	.	.	.
CCn1cc(S(=O)(=O)c2ccc(Cl)cc2)c(=O)c2cc(OC)ccc21	4%	-3	4%	2%	-2	6%	.
C[n+]1cn(/N=C/c2ccccc2)c2ccccc21	-22%	8	?	?	23	-3%	i
O=C(O)CSc1nnc(-c2ccccc2)o1	-7%	-2	4%	2%	37	-7%	.
CC[C@@]1([N+](=O)[O-])C[C@H]2C=C[C@@H]1C2	.	.	-7%	.	.	.	.
CN(C)Cc1cc(C(C)(C)c2cc(CN(C)C)c(O)c(CN(C)C)c2)cc(CN(C)C)c1O	5%	1	3%	13µM*	-1	2%	i
Cc1ccc(S(=O)(=O)N(C)c2nc3ccccc3[nH]c2=S)cc1	-17%	11	4%	0%	-4	2%	.
COc1ccccc1CNC(=S)NCCc1ccccc1	1%	13	-22%	?	47*	-1%	?
COc1ccc(CCNc2cc(C)nc3c(-c4ccc(Cl)cc4)cnn23)cc1OC	3%	6	13%	-16%	-8	6%	.
COc1ccc(CCNC(=O)Cn2nnc(-c3ccccc3F)n2)cc1OC	3%	-6	-2%	?	-15	-3%	i
CC(C)COc1cccc(C(=O)N(C)CC(=O)Nc2cccc3ccccc23)c1	-4%	.	.	14µM*	.	.	i
